Here are results for 15 compounds from PubChem BioAssay (NCI).

Common to all, as to experiment: NCI-60 one-dose screen, 48 h (100 = growth as untreated, 0 = no growth, -100 = all killed)
For one assay, the system named is HCT-15 colon. The conditions noted are these: 10 µM unless noted.
The next assay relates to HT29 colon. The conditions noted are these: 10 µM unless noted.
A further assay concerns SNB-75 CNS. The conditions noted are these: 10 µM unless noted.
The test system of a further assay is SNB-19 CNS. The conditions noted are these: 10 µM unless noted.
The test system of the next assay is U251 CNS. The note with it: 10 µM unless noted.
The next assay relates to PC-3 prostate. The note with it: 10 µM unless noted.
The test system of a further assay is SK-MEL-5 melanoma. The note with it: 10 µM unless noted.
Another assay deals with UACC-62 melanoma. The conditions noted are these: 10 µM unless noted.
A further assay relates to LOX IMVI melanoma. The conditions noted are these: 10 µM.
The next assay has as its system SK-MEL-28 melanoma. The conditions noted are these: 10 µM unless noted.

The structures appear in SMILES notation. The panel holds about 83,000 compounds, 20% with a hit somewhere; the sample as a whole holds those more often.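 In brief: 96-well plates, 48 h treatment, single concentration, percent growth endpoint.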 Unmarked numbers belong to inactive results. The source made the active and inactive calls. The calls were made as follows: active = growth percent below 10; inactive = the rest.

For the compound `CC(CO)(CO)C(=O)O`, the growth in the assay on HCT-15 colon is 100%; with HT29 colon, 102%; in the assay on SNB-75 CNS it was 97.4%; in the assay on SNB-19 CNS, 105%; in the assay on U251 CNS it was 102%; with PC-3 prostate, 94.9%. For the same compound, the growth was 97.3% in the assay with SK-MEL-5 melanoma, 103% with UACC-62 melanoma, 97.9% with LOX IMVI melanoma and 110% with SK-MEL-28 melanoma.
For `Nc1nnc2cc(F)ccc2n1`, the growth with HCT-15 colon was 99.4%; in the assay on HT29 colon, 111%; with SNB-75 CNS, 75.1%; in the assay with SNB-19 CNS it was 99.2%; in the assay with U251 CNS, 110%; in the assay on PC-3 prostate, 96.6%. Besides, the growth with SK-MEL-5 melanoma is 114%; in the assay on UACC-62 melanoma it was 105%; with LOX IMVI melanoma it was 96.3%; in the assay with SK-MEL-28 melanoma it was 108%.
As for `C=CCC(O)C=C` (stereo not given), the growth with HCT-15 colon was 101%; in the assay with HT29 colon, 110%; in the assay with SNB-75 CNS, 99.3%; in the assay on SNB-19 CNS, 101%; in the assay with U251 CNS, 102%; with PC-3 prostate, 101%. For the same compound, the growth in the assay on SK-MEL-5 melanoma is 102%; in the assay with UACC-62 melanoma, 104%; with LOX IMVI melanoma it was 97.3%; with SK-MEL-28 melanoma, 105%.
As to `O=C(NC1CCCCC1)c1ccc(Cl)cc1`, the growth in the assay with HCT-15 colon is 108%; in the assay with HT29 colon it was 101%; with SNB-75 CNS it was 90%; with SNB-19 CNS, 101%; with U251 CNS it was 98.6%; in the assay on PC-3 prostate, 102%. Besides, the growth was 101% with SK-MEL-5 melanoma, 97.6% in the assay on UACC-62 melanoma, 97.4% in the assay on LOX IMVI melanoma and 112% with SK-MEL-28 melanoma.
As to `N#Cc1ccc2nc[nH]c2c1`, the growth is 106% in the assay with HCT-15 colon; 112% in the assay with HT29 colon; 95.5% in the assay with SNB-75 CNS; 111% in the assay on SNB-19 CNS; 101% with U251 CNS; 105% in the assay with PC-3 prostate. For the same compound, the growth with SK-MEL-5 melanoma was 102%; with UACC-62 melanoma, 105%; with LOX IMVI melanoma it was 101%; in the assay with SK-MEL-28 melanoma, 108%.
For `ClCC(Cl)[C@@H]1CC2C=CC1C2` (stereo not given in full), the growth with HCT-15 colon is 109%; in the assay on HT29 colon, 107%; with SNB-75 CNS it was 93.6%; in the assay on SNB-19 CNS it was 104%; in the assay on U251 CNS it was 99.5%; with PC-3 prostate it was 102%. In addition, the growth with SK-MEL-5 melanoma is 99.1%; in the assay on UACC-62 melanoma, 98.7%; in the assay on LOX IMVI melanoma, 97.7%; with SK-MEL-28 melanoma, 106%.
For `O=S(=O)(OCCOS(=O)(=O)c1ccccc1)c1ccccc1`, the growth was 91.9% with HCT-15 colon; 92.2% in the assay on HT29 colon; 93.6% with SNB-75 CNS; 104% with SNB-19 CNS; 92.6% in the assay on U251 CNS; 94.4% in the assay on PC-3 prostate. Further, the growth with SK-MEL-5 melanoma is 93.6%; with UACC-62 melanoma, 95.4%; in the assay with LOX IMVI melanoma, 91.7%; in the assay on SK-MEL-28 melanoma, 112%.
As for `Cc1cc(Nc2ccc3c(c2)OCO3)c2cc3c(cc2n1)OCO3`, the growth in the assay with HCT-15 colon was 19.9%; with HT29 colon, 15.8%; in the assay with SNB-75 CNS, 25.6%; in the assay with SNB-19 CNS it was 0.716% (active); with U251 CNS, 19.9%; in the assay with PC-3 prostate it was 10.6%. Further, the growth in the assay with SK-MEL-5 melanoma is 22.6%; in the assay on UACC-62 melanoma it was 34%; in the assay with LOX IMVI melanoma it was 14.3%; with SK-MEL-28 melanoma it was 34.2%.
For `NC(=O)NCCO`, the growth in the assay with HCT-15 colon is 109%; with HT29 colon, 100%; in the assay on SNB-75 CNS it was 105%; with SNB-19 CNS, 104%; in the assay with U251 CNS, 92.5%; in the assay with PC-3 prostate, 94.5%. The growth with SK-MEL-5 melanoma was 98%; in the assay on UACC-62 melanoma, 95.5%; in the assay on LOX IMVI melanoma it was 97.7%; with SK-MEL-28 melanoma, 113%.
As to `O=C(NCCc1ccccc1)/C(=C\c1ccc(Cl)cc1Cl)NC(=O)c1ccccc1`, the growth in the assay on HCT-15 colon was 98.4%; with HT29 colon, 98.3%; with SNB-75 CNS, 83.4%; in the assay on SNB-19 CNS, 99.2%; in the assay with U251 CNS it was 97%; in the assay on PC-3 prostate, 88.8%. Besides, the growth is 96.4% with SK-MEL-5 melanoma, 98.6% in the assay with UACC-62 melanoma, 92.7% in the assay with LOX IMVI melanoma and 105% in the assay with SK-MEL-28 melanoma.
Turning to `OC1Cc2ccccc2C1`, the growth with HCT-15 colon was 93.3%; in the assay on HT29 colon it was 100%; with SNB-75 CNS it was 93.6%; with SNB-19 CNS it was 100%; in the assay with U251 CNS, 105%; in the assay on PC-3 prostate, 95.4%. For the same compound, the growth in the assay with SK-MEL-5 melanoma is 101%; in the assay with UACC-62 melanoma, 95.6%; with LOX IMVI melanoma, 93.3%; in the assay on SK-MEL-28 melanoma, 102%.
For `CCN(CC)c1ccc2nc3ccc(N=Nc4ccc(N(C)C)cc4)cc3[n+](-c3ccccc3)c2c1`, the growth with HCT-15 colon is -10.3% (active); with HT29 colon, -31.8% (active); in the assay with SNB-75 CNS it was -98.9% (active); in the assay with SNB-19 CNS, 40.3%; with U251 CNS, -52% (active); with PC-3 prostate, 6.24% (active). Besides, the growth with SK-MEL-5 melanoma is -97.4% (active); in the assay with UACC-62 melanoma, -59.1% (active); in the assay with LOX IMVI melanoma it was -91.9% (active); in the assay with SK-MEL-28 melanoma, -36.1% (active).
As for `O=c1n(CC2CO2)c(=O)n(CC2CO2)n1CC1CO1` (stereo not given), the growth in the assay with HCT-15 colon is 60.5%; in the assay with HT29 colon, 69.5%; with SNB-75 CNS it was 79.5%; with SNB-19 CNS it was 62.4%; with U251 CNS, 54.3%; with PC-3 prostate, 70%. The growth in the assay with SK-MEL-5 melanoma was 67.1%; in the assay with UACC-62 melanoma, 54.1%; with LOX IMVI melanoma, 52.1%; in the assay on SK-MEL-28 melanoma it was 93%.
For the compound `CC(CC(CCC(=O)O)(c1ccccc1)c1ccccc1)N(C)C` (stereo not given), the growth in the assay on HCT-15 colon is 95.6%; with HT29 colon it was 105%; in the assay with SNB-75 CNS, 99.6%; in the assay on SNB-19 CNS, 110%; in the assay with U251 CNS, 92.3%; in the assay on PC-3 prostate it was 103%. In addition, the growth with SK-MEL-5 melanoma was 95.5%; in the assay on UACC-62 melanoma, 103%; with LOX IMVI melanoma it was 98.8%; with SK-MEL-28 melanoma, 104%.
In the case of `CCc1ccccc1C(=O)N(CC)CC`, the growth is 103% in the assay with HCT-15 colon; 106% in the assay with HT29 colon; 90.6% in the assay with SNB-75 CNS; 105% with SNB-19 CNS; 103% in the assay on U251 CNS; 102% in the assay with PC-3 prostate. Further, the growth in the assay on SK-MEL-5 melanoma is 104%; in the assay with UACC-62 melanoma it was 99.5%; with LOX IMVI melanoma, 99.2%; with SK-MEL-28 melanoma, 102%.
